According to article PMC7862700, “An all-to-all approach to the identification of sequence-specific readers for epigenetic DNA modifications on cytosine”:

Key:
Experiment in all cases: DAPPL (digital affinity profiling via proximity ligation, sequencing); 10 mM Tris-HCl pH 7.5, 50 mM NaCl, 1 mM DTT, 4% glycerol, room temperature, 30 min; GST-TFs on glutathione beads, 16-mer random dsDNA library, 0.1% formaldehyde crosslink after washing; high values mean tight binding
Conditions in all cases: protein: recombinant; tags: N-terminal GST; dsDNA, one strand shown
FLI1 = molecular target: T1, FLI1 (Homo sapiens, UniProt Q01543 1-452)
T1 sequence: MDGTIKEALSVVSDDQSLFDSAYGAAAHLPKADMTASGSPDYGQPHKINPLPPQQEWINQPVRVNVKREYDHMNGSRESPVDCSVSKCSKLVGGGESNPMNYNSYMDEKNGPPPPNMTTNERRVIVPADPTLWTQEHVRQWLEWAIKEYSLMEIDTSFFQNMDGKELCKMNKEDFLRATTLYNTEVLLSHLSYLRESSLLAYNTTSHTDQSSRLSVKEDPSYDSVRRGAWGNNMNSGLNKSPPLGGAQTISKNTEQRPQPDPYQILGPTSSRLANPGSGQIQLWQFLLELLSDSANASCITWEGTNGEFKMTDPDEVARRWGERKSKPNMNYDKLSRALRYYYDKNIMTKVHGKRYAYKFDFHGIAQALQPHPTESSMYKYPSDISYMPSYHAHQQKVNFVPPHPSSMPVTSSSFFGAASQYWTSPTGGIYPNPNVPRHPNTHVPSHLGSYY
In short: (§1)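 Pools were built from human transcription factors expressed in yeast as GST fusions, captured on glutathione beads and DNA-barcoded, along with a tag-only sample. Incubation with 200 nmole of a 16-mer random double-stranded DNA library lasted 30 min at room temperature in Tris/NaCl/DTT/glycerol buffer, and was followed by washing, 0.1% formaldehyde crosslinking, proximity ligation, PCR amplification and Illumina NextSeq500 sequencing. Binding signal is the quotient of each hexamer's read frequency for a factor and its frequency for the tag-only sample.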

ELK1 = molecular target: T2, ELK1 (Homo sapiens, UniProt P19419 1-428)
T2 sequence: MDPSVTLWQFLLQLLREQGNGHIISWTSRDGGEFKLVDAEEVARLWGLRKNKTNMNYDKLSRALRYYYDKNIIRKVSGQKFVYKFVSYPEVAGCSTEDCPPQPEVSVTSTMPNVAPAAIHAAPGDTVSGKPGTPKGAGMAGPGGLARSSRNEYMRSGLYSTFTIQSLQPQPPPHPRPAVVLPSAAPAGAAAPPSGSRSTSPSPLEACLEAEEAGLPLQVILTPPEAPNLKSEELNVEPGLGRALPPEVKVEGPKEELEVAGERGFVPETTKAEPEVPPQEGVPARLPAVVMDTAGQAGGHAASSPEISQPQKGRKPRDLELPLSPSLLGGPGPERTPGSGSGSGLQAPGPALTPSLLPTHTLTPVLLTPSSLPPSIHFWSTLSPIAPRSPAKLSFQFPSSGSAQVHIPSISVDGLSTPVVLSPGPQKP
In short: as §1

GABPA = molecular target: T3, GABPA (Homo sapiens, UniProt Q06546 1-454)
T3 sequence: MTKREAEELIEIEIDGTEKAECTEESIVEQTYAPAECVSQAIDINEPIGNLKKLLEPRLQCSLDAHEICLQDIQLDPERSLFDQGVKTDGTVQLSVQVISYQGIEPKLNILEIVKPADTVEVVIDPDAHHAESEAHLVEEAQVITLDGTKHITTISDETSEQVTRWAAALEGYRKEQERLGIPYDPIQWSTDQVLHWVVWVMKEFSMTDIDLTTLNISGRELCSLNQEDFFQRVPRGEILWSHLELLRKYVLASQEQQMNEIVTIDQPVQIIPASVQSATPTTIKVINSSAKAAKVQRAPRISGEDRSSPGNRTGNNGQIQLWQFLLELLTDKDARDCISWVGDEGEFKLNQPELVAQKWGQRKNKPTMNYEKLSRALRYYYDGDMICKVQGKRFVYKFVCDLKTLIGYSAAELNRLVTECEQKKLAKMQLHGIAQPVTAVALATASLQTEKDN
In short: as §1

ERG = molecular target: T4, ERG (Homo sapiens, UniProt P11308 1-479)
T4 sequence: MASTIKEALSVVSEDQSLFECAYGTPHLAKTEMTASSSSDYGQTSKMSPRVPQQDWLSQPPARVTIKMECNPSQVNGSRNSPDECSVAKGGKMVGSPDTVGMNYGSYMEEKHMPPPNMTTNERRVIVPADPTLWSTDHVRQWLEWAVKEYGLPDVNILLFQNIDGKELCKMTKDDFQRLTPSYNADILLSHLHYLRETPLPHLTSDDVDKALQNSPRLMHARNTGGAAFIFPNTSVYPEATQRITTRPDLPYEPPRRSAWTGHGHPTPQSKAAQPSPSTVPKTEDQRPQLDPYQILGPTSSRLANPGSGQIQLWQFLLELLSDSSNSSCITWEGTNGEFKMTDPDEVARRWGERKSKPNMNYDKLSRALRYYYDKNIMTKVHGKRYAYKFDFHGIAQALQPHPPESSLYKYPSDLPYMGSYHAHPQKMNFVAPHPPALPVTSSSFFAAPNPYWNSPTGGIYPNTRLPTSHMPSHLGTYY
In short: as §1

ELF1 = ELF1 (Homo sapiens, UniProt P32519 1-619)
In short: as §1

EHF = molecular target: T5, EHF (Homo sapiens, UniProt Q9NZC4 1-300)
T5 sequence: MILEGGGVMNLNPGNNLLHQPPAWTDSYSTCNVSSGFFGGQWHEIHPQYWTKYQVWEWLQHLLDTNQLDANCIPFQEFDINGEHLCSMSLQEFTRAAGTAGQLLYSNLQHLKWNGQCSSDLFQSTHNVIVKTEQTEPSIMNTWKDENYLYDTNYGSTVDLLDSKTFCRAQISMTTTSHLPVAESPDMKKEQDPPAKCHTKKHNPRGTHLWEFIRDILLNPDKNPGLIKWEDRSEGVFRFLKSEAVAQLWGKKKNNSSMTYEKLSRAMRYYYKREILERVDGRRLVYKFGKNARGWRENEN
In short: as §1

SPI1 = SPI1 (Homo sapiens, UniProt P17947 1-270)
In short: as §1

SPIB = SPIB (Homo sapiens, UniProt Q01892 1-262)
In short: as §1

ELK3 = molecular target: T6, ELK3 (Homo sapiens, UniProt P41970 1-407)
T6 sequence: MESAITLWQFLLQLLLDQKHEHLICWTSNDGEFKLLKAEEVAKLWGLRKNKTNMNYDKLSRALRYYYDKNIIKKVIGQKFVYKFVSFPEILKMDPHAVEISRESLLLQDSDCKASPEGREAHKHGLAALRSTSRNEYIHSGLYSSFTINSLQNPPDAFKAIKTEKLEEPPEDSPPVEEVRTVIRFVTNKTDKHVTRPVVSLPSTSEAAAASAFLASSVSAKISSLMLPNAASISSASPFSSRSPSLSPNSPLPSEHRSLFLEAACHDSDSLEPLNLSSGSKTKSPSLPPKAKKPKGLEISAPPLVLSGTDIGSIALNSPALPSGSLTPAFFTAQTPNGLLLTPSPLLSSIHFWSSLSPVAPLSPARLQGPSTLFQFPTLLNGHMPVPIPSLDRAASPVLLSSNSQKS
In short: as §1

FEV = molecular target: T7, FEV (Homo sapiens, UniProt Q99581 1-238)
T7 sequence: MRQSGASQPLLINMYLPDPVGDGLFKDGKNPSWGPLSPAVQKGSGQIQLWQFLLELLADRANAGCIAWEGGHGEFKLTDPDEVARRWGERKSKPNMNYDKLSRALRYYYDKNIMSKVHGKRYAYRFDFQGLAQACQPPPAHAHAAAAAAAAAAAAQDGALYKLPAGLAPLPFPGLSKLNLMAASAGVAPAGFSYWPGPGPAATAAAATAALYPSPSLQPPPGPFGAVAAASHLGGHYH
In short: as §1

ETV5 = ETV5 (Homo sapiens, UniProt P41161 1-510)
In short: as §1

SPIC = molecular target: T8, SPIC (Homo sapiens, UniProt Q8N5J4 1-248)
T8 sequence: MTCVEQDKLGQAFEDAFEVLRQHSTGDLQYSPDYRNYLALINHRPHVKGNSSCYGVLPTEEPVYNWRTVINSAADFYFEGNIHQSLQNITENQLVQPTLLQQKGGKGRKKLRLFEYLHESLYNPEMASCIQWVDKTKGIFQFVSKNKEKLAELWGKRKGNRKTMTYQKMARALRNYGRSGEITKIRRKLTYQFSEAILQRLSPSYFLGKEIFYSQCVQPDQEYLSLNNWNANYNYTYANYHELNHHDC
In short: as §1

ELF4 = ELF4 (Homo sapiens, UniProt Q99607 1-663)
In short: as §1

ELK4 = molecular target: T9, ELK4 (Homo sapiens, UniProt P28324-2 1-405)
T9 sequence: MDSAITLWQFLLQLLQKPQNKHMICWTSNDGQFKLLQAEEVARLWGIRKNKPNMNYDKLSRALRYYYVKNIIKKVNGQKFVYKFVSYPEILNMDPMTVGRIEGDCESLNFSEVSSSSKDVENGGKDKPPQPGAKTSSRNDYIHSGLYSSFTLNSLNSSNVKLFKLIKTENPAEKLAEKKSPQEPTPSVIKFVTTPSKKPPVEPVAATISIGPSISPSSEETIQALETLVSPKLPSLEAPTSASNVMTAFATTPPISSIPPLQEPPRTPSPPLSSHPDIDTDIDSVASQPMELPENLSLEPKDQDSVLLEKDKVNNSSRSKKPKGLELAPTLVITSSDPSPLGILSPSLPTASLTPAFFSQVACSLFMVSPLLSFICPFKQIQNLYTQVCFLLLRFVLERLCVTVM
In short: as §1

ETV2 = molecular target: T10, ETV2 (Homo sapiens, UniProt O00321 1-342)
T10 sequence: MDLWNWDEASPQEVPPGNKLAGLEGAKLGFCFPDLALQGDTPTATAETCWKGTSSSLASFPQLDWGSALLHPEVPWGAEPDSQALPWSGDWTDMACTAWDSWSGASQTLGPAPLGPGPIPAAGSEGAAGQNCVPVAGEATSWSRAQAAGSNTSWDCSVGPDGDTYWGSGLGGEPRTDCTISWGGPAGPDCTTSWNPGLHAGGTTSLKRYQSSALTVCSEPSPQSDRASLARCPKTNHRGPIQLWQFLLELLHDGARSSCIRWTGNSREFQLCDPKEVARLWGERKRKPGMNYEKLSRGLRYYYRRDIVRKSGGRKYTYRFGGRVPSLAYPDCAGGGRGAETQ
In short: as §1

ELF3 = molecular target: T11, ELF3 (Homo sapiens, UniProt P78545 1-371)
T11 sequence: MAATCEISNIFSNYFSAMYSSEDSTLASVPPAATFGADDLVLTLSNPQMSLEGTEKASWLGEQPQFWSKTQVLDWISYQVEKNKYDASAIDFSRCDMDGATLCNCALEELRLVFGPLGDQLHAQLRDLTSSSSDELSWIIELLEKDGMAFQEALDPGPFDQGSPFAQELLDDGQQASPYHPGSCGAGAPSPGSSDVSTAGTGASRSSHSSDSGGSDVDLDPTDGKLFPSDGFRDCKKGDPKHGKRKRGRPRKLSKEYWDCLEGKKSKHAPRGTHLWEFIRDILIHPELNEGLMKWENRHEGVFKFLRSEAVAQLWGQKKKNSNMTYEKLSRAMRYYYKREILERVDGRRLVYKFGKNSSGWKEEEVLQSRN
In short: as §1

ETV1 = ETV1 (Homo sapiens, UniProt P50549 1-477)
In short: as §1

Chain of ELF4 (Q99607 whole entry): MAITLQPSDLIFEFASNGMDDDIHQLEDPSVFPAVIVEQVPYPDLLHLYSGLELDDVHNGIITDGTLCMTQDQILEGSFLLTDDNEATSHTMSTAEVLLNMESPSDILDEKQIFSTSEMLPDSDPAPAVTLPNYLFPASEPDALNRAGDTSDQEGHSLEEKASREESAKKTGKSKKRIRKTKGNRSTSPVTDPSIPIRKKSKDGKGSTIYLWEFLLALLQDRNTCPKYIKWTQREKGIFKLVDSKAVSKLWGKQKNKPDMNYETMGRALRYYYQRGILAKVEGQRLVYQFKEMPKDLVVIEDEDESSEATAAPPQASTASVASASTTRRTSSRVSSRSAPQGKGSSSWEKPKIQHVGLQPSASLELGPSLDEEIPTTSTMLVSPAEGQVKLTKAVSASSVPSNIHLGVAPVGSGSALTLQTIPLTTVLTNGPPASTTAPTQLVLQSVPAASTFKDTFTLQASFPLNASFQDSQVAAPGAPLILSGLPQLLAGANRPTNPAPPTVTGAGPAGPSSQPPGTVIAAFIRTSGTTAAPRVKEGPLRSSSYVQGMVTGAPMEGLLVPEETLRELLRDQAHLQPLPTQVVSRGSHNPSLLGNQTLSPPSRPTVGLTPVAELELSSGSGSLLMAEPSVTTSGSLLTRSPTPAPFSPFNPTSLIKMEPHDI
Chain of ETV1 (P50549 whole entry): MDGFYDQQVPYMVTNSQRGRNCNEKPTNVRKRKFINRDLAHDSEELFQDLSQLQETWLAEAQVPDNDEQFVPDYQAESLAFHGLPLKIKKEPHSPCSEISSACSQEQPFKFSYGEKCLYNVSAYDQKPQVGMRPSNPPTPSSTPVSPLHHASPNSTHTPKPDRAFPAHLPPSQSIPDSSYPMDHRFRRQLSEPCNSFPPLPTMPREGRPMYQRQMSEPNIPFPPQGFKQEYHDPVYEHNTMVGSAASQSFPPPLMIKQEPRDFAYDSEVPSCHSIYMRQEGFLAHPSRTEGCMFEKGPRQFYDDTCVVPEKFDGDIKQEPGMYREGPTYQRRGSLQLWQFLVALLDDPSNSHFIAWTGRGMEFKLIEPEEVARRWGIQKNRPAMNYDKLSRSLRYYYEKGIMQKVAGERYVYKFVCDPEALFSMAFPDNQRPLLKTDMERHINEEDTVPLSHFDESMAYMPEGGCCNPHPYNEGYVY
Chain of ETV5 (P41161 whole entry): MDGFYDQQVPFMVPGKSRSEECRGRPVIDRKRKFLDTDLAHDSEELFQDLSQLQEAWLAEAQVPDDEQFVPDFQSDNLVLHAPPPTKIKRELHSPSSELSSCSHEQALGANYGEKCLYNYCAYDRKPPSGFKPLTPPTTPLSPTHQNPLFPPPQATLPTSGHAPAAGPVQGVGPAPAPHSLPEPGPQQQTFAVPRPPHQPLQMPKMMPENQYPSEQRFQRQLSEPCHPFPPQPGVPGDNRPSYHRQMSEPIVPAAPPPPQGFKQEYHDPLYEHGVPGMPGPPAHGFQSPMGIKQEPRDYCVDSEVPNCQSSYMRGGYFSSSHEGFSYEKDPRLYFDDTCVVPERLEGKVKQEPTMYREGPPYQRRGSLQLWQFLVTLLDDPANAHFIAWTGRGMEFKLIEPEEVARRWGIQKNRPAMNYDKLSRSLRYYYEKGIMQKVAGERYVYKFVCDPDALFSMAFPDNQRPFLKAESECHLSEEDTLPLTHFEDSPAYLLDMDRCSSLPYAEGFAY
Chain of ELF1 (P32519 whole entry): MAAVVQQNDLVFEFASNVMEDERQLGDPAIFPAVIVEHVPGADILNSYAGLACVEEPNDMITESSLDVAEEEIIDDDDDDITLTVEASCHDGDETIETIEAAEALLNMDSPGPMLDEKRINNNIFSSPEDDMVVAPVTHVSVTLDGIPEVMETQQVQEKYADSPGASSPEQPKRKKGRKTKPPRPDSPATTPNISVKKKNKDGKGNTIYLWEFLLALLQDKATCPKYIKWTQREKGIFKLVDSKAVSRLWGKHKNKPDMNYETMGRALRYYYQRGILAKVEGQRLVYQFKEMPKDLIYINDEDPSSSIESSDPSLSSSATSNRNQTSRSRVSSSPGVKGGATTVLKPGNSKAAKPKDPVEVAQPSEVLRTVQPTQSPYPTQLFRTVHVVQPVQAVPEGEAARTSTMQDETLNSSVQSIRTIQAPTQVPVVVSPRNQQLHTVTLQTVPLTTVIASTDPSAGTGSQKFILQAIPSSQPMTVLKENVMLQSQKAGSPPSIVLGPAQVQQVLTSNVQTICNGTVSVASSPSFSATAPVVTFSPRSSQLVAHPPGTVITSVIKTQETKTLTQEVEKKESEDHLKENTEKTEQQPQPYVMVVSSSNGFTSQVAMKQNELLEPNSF
Chain of SPIB (Q01892 whole entry): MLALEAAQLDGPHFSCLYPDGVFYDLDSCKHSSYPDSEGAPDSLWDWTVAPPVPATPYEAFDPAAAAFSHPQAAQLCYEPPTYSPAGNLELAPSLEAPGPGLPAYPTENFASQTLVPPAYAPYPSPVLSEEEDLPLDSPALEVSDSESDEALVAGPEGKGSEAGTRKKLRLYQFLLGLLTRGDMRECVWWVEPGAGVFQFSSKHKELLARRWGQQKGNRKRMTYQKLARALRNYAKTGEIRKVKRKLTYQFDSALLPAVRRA

Sequence | binding signal (FLI1) | binding signal (ELK1) | binding signal (GABPA) | binding signal (ERG) | binding signal (ELF1) | binding signal (EHF) | binding signal (SPI1) | binding signal (SPIB) | binding signal (ELK3) | binding signal (FEV) | binding signal (ETV5) | binding signal (SPIC) | binding signal (ELF4) | binding signal (ELK4) | binding signal (ETV2) | binding signal (ELF3) | binding signal (ETV1)
GGAAGC | 1.5 fold enrichment (6-mer frequency, TF over GST control) | 1.64 fold enrichment (6-mer frequency, TF over GST control) | 1.45 fold enrichment (6-mer frequency, TF over GST control) | 1.85 fold enrichment (6-mer frequency, TF over GST control) | 1.39 fold enrichment (6-mer frequency, TF over GST control) | 1.68 fold enrichment (6-mer frequency, TF over GST control) | 1.74 fold enrichment (6-mer frequency, TF over GST control) | 1.63 fold enrichment (6-mer frequency, TF over GST control) | 1.77 fold enrichment (6-mer frequency, TF over GST control) | 1.74 fold enrichment (6-mer frequency, TF over GST control) | 1.79 fold enrichment (6-mer frequency, TF over GST control) | 1.39 fold enrichment (6-mer frequency, TF over GST control) | 1.4 fold enrichment (6-mer frequency, TF over GST control) | 1.43 fold enrichment (6-mer frequency, TF over GST control) | 1.54 fold enrichment (6-mer frequency, TF over GST control) | 1.48 fold enrichment (6-mer frequency, TF over GST control) | 1.82 fold enrichment (6-mer frequency, TF over GST control)
ACTGAC | 1.13 fold enrichment (6-mer frequency, TF over GST control) | 1.14 fold enrichment (6-mer frequency, TF over GST control) | 1.22 fold enrichment (6-mer frequency, TF over GST control) | 1.17 fold enrichment (6-mer frequency, TF over GST control) | 1.22 fold enrichment (6-mer frequency, TF over GST control) | 1.16 fold enrichment (6-mer frequency, TF over GST control) | 1.26 fold enrichment (6-mer frequency, TF over GST control) | 1.21 fold enrichment (6-mer frequency, TF over GST control) | 1.11 fold enrichment (6-mer frequency, TF over GST control) | 1.26 fold enrichment (6-mer frequency, TF over GST control) | 1.19 fold enrichment (6-mer frequency, TF over GST control) | 1.24 fold enrichment (6-mer frequency, TF over GST control) | 1.23 fold enrichment (6-mer frequency, TF over GST control) | 1.11 fold enrichment (6-mer frequency, TF over GST control) | 1.3 fold enrichment (6-mer frequency, TF over GST control) | 1.14 fold enrichment (6-mer frequency, TF over GST control) | 1.25 fold enrichment (6-mer frequency, TF over GST control)
